In PubChem BioAssay AID2116 (The Scripps Research Institute Molecular Screening Center, 2009):
The source made the active and inactive calls. How the calls were made is not given here.

Target: Mucolipin-3 (Homo sapiens) (UniProt Q8TDD5)
Assay: TRPML3 and TRPML2 channel agonists, cell-based, patch clamp, Fura-2 profiling panel (AID 2116)
Details: HEK293 cells expressing TRPML3-YFP, TRPML3 Fura-2 Imaging; Fura-2 340/380 ratio change, at 10 µM, stronger effect = higher value

Mucolipin-3 (Homo sapiens), sequence (Q8TDD5 whole entry, looked up): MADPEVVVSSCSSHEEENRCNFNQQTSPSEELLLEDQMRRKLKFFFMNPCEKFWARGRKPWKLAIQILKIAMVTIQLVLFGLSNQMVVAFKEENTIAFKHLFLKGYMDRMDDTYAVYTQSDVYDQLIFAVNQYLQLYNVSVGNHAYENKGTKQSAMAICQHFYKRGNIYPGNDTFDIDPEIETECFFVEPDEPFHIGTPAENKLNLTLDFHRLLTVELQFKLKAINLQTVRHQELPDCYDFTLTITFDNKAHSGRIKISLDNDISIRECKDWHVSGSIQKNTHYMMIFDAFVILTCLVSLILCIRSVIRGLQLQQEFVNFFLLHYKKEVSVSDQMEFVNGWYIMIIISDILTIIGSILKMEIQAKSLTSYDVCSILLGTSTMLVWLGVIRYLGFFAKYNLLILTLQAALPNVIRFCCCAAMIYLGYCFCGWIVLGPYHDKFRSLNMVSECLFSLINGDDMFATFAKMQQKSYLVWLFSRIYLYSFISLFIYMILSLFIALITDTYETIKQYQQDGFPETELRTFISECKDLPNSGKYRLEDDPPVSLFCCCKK

SMILES | delta F ratio | outcome
O=S(=O)(NC1CCCCC1N1CCOCC1)c1ccc(Cl)cc1 (stereo not given) | 1.38 | active; no effect on six other TRP channels
O=S(=O)(Nc1ccccc1N1CCCCC1)c1ccc(Cl)s1 | 1 | active; no effect on six other TRP channels
Cc1ccc(N2CCN(S(=O)(=O)N3CCCCC3)CC2)c(C)c1 | 0.99 | active; no effect on six other TRP channels
O=S(=O)(Nc1ccccc1N1CCOCC1)c1ccc(Cl)s1 | 0.93 | active; no effect on six other TRP channels
Cc1ccc(S(=O)(=O)Nc2ccccc2-c2ccccc2)cc1 | 0.51 | active; no effect on six other TRP channels
